Source: PubChem
In the library only some 19% were active in any assay of this set; here they are far more common.
ELG1 DNA repair = inhibitors of ELG1-dependent DNA repair in HEK293T cells; Potency, µM (series often up to 46.1 µM), inactives show top-dose activity change, negative = inhibition, most hits filed as inhibitors; HEK293T ELG1-luciferase reporter, luminescence, 16 h; DNA damage induced by 5-fluorouridine; 330,000 compounds, 2.3% hits; AID 504467; also: potency is read from the fitted curve at half-maximal effect; nearly all actives have a fitted effect of over 55% in size
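Step one: seed 2,000 cells per well. Step two: pin-transfer compound or DMSO alongside 5-fluorouridine. Step three: incubate 16 hr, 37 °C, 5% CO2. Step four: add ONE-Glo, wait 30 min, read luminescence.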
TDP1 cell CPT = DT40-hTDP1 cell growth loss with CPT. chicken DT40 Tdp1-/-;hTDP1 cells + 20 nM CPT, ATP luminescence, 48 h. Potency, µM (top dose mostly 46.2 µM), for inactives: at the highest dose activity change, negative = growth inhibition, actives largely listed as inhibitors. 420,000 compounds, 12% hits. AID 686979; also: potency is read from the fitted curve at half-maximal effect; nearly all actives have a fitted effect of over 55% in size
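Chicken DT40 Tdp1-/- cells stably complemented with human TDP1 were seeded at 400 cells/well in medium containing 20 nM camptothecin, exposed to pin-transferred compounds, and grown at 37 °C for at least 48 hr. Viability was read as ATP luminescence.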
IL-1B inflam inh = inhibitors of inflammasome signaling (IL-1 beta secretion) | THP-1 LPS/ATP IL-1B secretion, AlphaLISA, 16 h; stronger effect = lower value | activity change, % at 57.5 µM | 360,000 compounds, 4.7% hits | AID 743279; in the data active = activity change below about -50%; inconclusive = mostly about -30% to -49%
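Secreted IL-1B measured by AlphaLISA bead assay after 16 h compound exposure of THP-1 cells; compounds (final up to 57.5 uM) added 1 h before LPS (250 ng/mL) and ATP (1.25 mM) stimulation; lower signal means less secretion.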
Giardia kill = Giardia lamblia killing. 340,000 compounds, 0.15% hits. Giardia lamblia trophozoite viability. AID 540267. activity change, % at 7.66 µM, hits read low; in the data active = activity change below about -80%; inconclusive = between about -30% and that limit;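 also: parasites exposed to compound for two days anaerobically before the ATP read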
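Luminescence from cellular ATP indicates surviving trophozoites (100 cells/well) following 48 hrs anaerobic compound treatment at 37 deg C; signal develops 15-30 min at room temperature.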
TDP1 block = blocks human tyrosyl-DNA phosphodiesterase 1 | Potency, µM (titrated, usually from 130 µM), without a hit: at the top dose activity change, negative = inhibition, usual class: inhibitors | AID 485290 | Q9NUW8 | 350,000 compounds, 0.28% hits | recombinant TDP1, AlphaScreen DNA substrate cleavage; also: potency is read from the fitted curve at half-maximal effect; nearly all actives have a fitted effect of over 40% in size
Target sequence (Q9NUW8 whole entry, looked up): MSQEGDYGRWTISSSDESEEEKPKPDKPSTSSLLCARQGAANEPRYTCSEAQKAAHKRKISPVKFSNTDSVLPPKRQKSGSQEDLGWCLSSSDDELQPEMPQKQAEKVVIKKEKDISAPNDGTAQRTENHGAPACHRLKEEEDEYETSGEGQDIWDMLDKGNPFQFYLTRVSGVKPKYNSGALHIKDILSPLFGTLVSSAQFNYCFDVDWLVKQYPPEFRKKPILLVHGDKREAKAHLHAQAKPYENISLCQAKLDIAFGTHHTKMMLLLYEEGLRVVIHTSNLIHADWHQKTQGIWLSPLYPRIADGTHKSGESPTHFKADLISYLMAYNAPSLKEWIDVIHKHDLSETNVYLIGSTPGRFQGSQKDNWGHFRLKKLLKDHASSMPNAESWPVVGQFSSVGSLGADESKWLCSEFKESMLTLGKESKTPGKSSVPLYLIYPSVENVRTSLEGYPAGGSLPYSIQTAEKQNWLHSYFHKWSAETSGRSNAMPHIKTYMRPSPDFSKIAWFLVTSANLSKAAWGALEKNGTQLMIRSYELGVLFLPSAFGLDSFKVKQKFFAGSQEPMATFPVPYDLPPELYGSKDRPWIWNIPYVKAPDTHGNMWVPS
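Signal: AlphaScreen proximity between streptavidin donor and anti-FITC acceptor beads on intact substrate. Reaction: Tdp1 1 nM, substrate 15 nM final, 5 min RT after 15 min compound preincubation.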
DT40 TDP1 no CPT = qHTS for Inhibitors of human tyrosyl-DNA phosphodiesterase 1 (TDP1): qHTS in cells in absence of CPT; Potency, µM (series often up to 46.2 µM), for the others: at the top dose activity change, negative = growth inhibition, actives largely listed as inhibitors; 420,000 compounds, 15% hits; DT40 Tdp1-/- hTDP1 cells, no CPT, ATP luminescence, 48 h; also: potency is read from the fitted curve at half-maximal effect; nearly all actives have a fitted effect of over 55% in size
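Compound effects on proliferation are scored in DT40 Tdp1-/-;hTDP1 cells in the absence of CPT. ATP levels (CellTiter-Glo luminescence) are recorded after a ≥48 hr, 37 °C incubation.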
ELG1 FLuc counter = luciferase inhibition in cell-free luciferin readout for ELG1 hits | cell-free firefly luciferase luminescence counter-screen, ViewLux | 350 compounds, 3% hits | shares compounds with ELG1 DNA repair | Potency, µM (top dose mostly 46.1 µM), inactives show at the highest dose activity change, negative = inhibition, actives largely listed as inhibitors; also: potency is read from the fitted curve at half-maximal effect
ELG1-Luc inh = confirmation of human ELG1-dependent DNA repair inhibitors; AID 624248; HEK293T ELG1-luciferase levels, luminescence; cells co-treated with 5-fluorouridine; 670 compounds, 68% hits; shares compounds with ELG1 DNA repair; Potency, µM (highest dose often 46.1 µM), without a hit: at the highest dose activity change, negative = inhibition, most hits filed as inhibitors; also: potency is read from the fitted curve at half-maximal effect; nearly all actives have a fitted effect of over 55% in size
ELG1-Luc MMS = confirmation of human ELG1 repair inhibitors, MMS stimulated | AID 624249 | Potency, µM (highest dose often 46.1 µM), inactives show top-dose activity change, negative = inhibition, most hits filed as inhibitors | 670 compounds, 53% hits | HEK293T luciferase-tagged ELG1 level, MMS stimulated | shares compounds with ELG1 DNA repair; also: potency is read from the fitted curve at half-maximal effect; nearly all actives have a fitted effect of over 60% in size
ELG1 5-FU = confirmation of ELG1 repair inhibitors: viability with 5FU. shares compounds with ELG1 DNA repair. cell viability with 5-FU, ELG1-dependent repair. Potency, µM (series often up to 46.1 µM), without a hit: at the top dose activity change, negative = viability loss, actives largely listed as cytotoxic. 670 tested, under 10 active;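 also: ELG1-luc HEK293T cells cotreated with 5-fluorouridine at 10 µM final; potency is read from the fitted curve at half-maximal effect; viability measured 16 h after compound addition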
ELG1 MMS cell = confirmation of ELG1 repair inhibitors: viability with MMS | shares compounds with ELG1 DNA repair | Cell viability with MMS, ELG1-dependent DNA repair | Potency, µM (highest dose often 46.1 µM), without a hit: at the top dose activity change, negative = viability loss, hits mostly cytotoxic | 670 compounds, 33% hits | AID 624251;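 also: ELG1-luc HEK293T cells co-treated with 10 µM MMS; potency is read from the fitted curve at half-maximal effect; viability read 16 h after compound addition; nearly all actives have a fitted effect of over 60% in size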
Cell viab unstim = unstimulated viability counter-screen for ELG1 repair hits | shares compounds with ELG1 DNA repair | cell viability counter-screen, unstimulated, luminescence | Potency, µM (top dose mostly 45.9 µM), inactives show at the highest dose activity change, negative = loss of viability, usual class: cytotoxic | 900 compounds, 8% hits;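 also: potency is read from the fitted curve at half-maximal effect; compound exposure lasted 16 hours before reading; nearly all actives have a fitted effect of over 55% in size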
FLuc biochem = counter-screen for ELG1 repair inhibitors: firefly luciferase inhibition; 350 compounds, 10% hits; shares compounds with ELG1 DNA repair; purified firefly luciferase, luminescence counter-screen; Potency, µM (titrated, usually from 57.5 µM), for inactives: top-dose activity, negative = inhibition, actives largely listed as inhibitors; also: potency is read from the fitted curve at half-maximal effect
* hit, by the source's call; u = inconclusive; x = no result given; [ ] = dose if it differs, or a comment. Unless noted, calls follow the shape of the dose curve; as a rule, active = well fitted curve in the direction sought with a large enough effect; inconclusive = small, poorly fitted or top-dose-only effect, or another doubt; inactive = no such curve, though single readings can be large; an effect the other way counts as inactive or inconclusive. % is scaled to controls: 0 for no effect and ±100 for the full control effect.

SMILES	ELG1 DNA repair	TDP1 cell CPT	IL-1B inflam inh	Giardia kill	TDP1 block	DT40 TDP1 no CPT	ELG1-Luc inh	ELG1-Luc MMS	ELG1 5-FU	ELG1 MMS cell	Cell viab unstim	others
COc1cc(CCC(=O)N2CCN(c3ccccc3)CC2)cc(OC)c1OC	0.3%	-27.7%	3.9	-13.2	5.8%	u	x	x	x	x	x
COc1cc(NC(=O)C2CCCN(c3ncnc4c3nc3n4CCCCC3)C2)cc(OC)c1OC (stereo not given)	1.83µM*	u	11.2	24.2	2.1%	u	4.45µM*	9.1%	u	7.4%	0.2%	ELG1 FLuc counter=9.5%;FLuc biochem=0.7%
CCOC(=O)[C@]12CCCC=C1N(Cc1cccc3ccccc13)C(=O)[C@H](CC(=O)N1CCC(c3ccccc3)CC1)C2	x	u	-19.4	x	x	u	x	x	x	x	x
CCOc1ccc(NCC(=O)N/N=C/C=C/c2ccccc2)cc1	3.4%	u	-1.8	-16.8	10.5%	u	x	x	x	x	x
COc1ccc2c(c1)c(CC(=O)Nc1cccc(S(N)(=O)=O)c1)c(C)n2C(=O)c1ccc(Cl)cc1	18.3µM*	u	-15.0	-14.5	x	u	14.1µM*	17.7µM*	u	u	u	ELG1 FLuc counter=-5.1%;FLuc biochem=4.0%
O=C(CCN1C(=O)C2CCCCC2C1=O)Nc1ccc(F)c(F)c1F (stereo not given)	u	-2.2%	16.4	10.4	5.8%	-25.2%	x	x	x	x	x
Cc1cc(NC(=O)Cc2ccccc2)c2ccccc2n1	u	5.17µM*	-22.4	-4.1	2.6%	2.59µM*	u	1.99µM*	1.1%	2.5µM*	u
O=C(Nc1ccc(C(=O)N2CCN(c3ccncc3)CC2)cc1)c1ccc(Br)o1	x	-18.0%	-23.6	x	x	u	x	x	x	x	x
CC(C(=O)N1CCN(C(=O)c2ccco2)CC1)N1C(=O)NC2(CCCCC2C)C1=O (stereo not given)	14.3%	-5.9%	14.2	-16.1	0.4%	15.6%	x	x	x	x	x
O=NN(CC(=O)NNc1ccccc1)CC(=O)NNc1ccccc1	x	0.2%	-4.0	x	x	-17.2%	x	x	x	x	x
CCN1CCN(Cc2ccc(NC(=O)c3ccc(C)c(NC(=O)C4=NN(c5ccccc5)C(=O)C4)c3)cc2C(F)(F)F)CC1	15.7%	u	16.5	28.7	6.2%	u	x	x	x	x	x
CCOC(=O)N1CCN(C(=O)CSCC(=O)Nc2nc(-c3ccccc3)cs2)CC1	u	20.6µM*	-7.9	16.7	2.7%	u	x	x	x	x	-13.9%	ELG1 FLuc counter=48.7%;FLuc biochem=-7.3%
CN(C)S(=O)(=O)c1ccc(C(=O)NCCN2C(=O)S/C(=C\c3cccnc3)C2=O)cc1	0.0%	u	-9.5	28.5	0.0%	u	x	x	x	x	x
CC1(C)Cc2c(c(N3CCOCC3)nc3snc(Br)c23)CO1	16.4µM*	u	0.4	8.1	3.1%	u	12.6µM*	u	u	-1.5%	-1.7%	ELG1 FLuc counter=3.0%;FLuc biochem=3.7%
COc1cc(C(=O)Nc2ccccc2NC(=O)c2cc(OC)c(OC)c(OC)c2)cc(OC)c1OC	3.26µM*	2.6%	20.3	16.6	x	-9.3%	3.15µM*	-0.2%	u	9.9%	u
O=C1/C(=C/c2ccccc2)Oc2ccccc21	x	x	x	x	5.8%[21 µM]	x	x	x	x	x	x
COc1ccc(NC(=O)Cc2c(C)n(C(=O)c3ccc(Cl)cc3)c3ccc(OC)cc23)cc1	2.59µM*	-10.3%	26.7	7.0	5.5%	-28.7%	17.7µM*	15.2%	u	-3.5%	-2.5%	ELG1 FLuc counter=21.6%;FLuc biochem=1.9%
O=C(Nc1ccc(N2CCN(C(=O)c3ccco3)CC2)cc1)c1ccc([N+](=O)[O-])cc1Cl	4.61µM*	u	-4.5	-13.0	4.6%	20.6µM*	6.28µM*	7.05µM*	u	u	u
COC(=O)C(NS(=O)(=O)CCl)C(C)C (stereo not given)	x	x	x	13.6	2.1%	x	x	x	x	x	x
Cc1cccc(OCC(=O)O/N=C(\N)c2ccncc2)c1	u	2.8%	2.9	-8.1	x	-2.7%	x	x	x	x	x
Cc1cc2ncc(-c3ccccc3)nc2cc1C	u	-12.9%	22.7	5.3	-12.2%	u	x	x	x	x	u
COc1ccc(NC(=O)NC2CCCCCCC2)cc1	u	-27.8%	-11.4	-11.7	3.6%	-23.8%	x	x	x	x	x
COc1ccc(-c2nc(SCC(=O)Nc3ccc4c(c3)OCO4)c(-c3ccc(OC)cc3)[nH]2)cc1	x	-18.6%	x	x	-4.3%[12.3 µM]	-26.5%	x	x	x	x	x
O=C(CSCC(=O)N1CCN(c2ccccc2)CC1)Nc1nc(-c2ccc(Cl)s2)cs1	u	u	-26.2	2.0	7.6%	u	x	x	x	x	u	ELG1 FLuc counter=17.5%;FLuc biochem=-3.2%
CC1(C)CC(=O)C2=C(C1)Nc1ncnn1C2c1cccs1 (stereo not given)	11.6%	3.4%	16.5	-9.4	6.3%	6.8%	x	x	x	x	x
COc1ccccc1NC(=O)Nc1nc(CC(=O)Nc2ccc(F)c(F)c2)cs1	4.61µM*	u	-69.2*	-5.1	-8.0%	14.6µM*	22.3µM*	7.6%	5.9%	-7.4%	u
COc1ccc(NC(=O)c2cnc(SC)nc2C)c(OC)c1	14.4%	-18.3%	u	5.2	x	-32.3%	x	x	x	x	x
C[C@H](CO)N1C[C@H](C)[C@@H](CN(C)C(=O)Nc2ccc(C(F)(F)F)cc2)Oc2c(NC(=O)Cc3ccccc3)cccc2C1=O	u	-21.4%	u	2.2	2.0%	-24.3%	2.5µM*	-3.5%	u	23.2%	8.5%
